Inhibition data for seven compounds are collected here from ChEMBL document CHEMBL1961873, “Compounds: GSK PKIS; Assays: Nanosyn kinase panel” (2012).

The target in experiment [1] is T1, 3-phosphoinositide-dependent protein kinase 1 (Homo sapiens) (UniProt O15530).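 Also: values are mean inhibition of PDK1.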
T1 sequence (whole entry): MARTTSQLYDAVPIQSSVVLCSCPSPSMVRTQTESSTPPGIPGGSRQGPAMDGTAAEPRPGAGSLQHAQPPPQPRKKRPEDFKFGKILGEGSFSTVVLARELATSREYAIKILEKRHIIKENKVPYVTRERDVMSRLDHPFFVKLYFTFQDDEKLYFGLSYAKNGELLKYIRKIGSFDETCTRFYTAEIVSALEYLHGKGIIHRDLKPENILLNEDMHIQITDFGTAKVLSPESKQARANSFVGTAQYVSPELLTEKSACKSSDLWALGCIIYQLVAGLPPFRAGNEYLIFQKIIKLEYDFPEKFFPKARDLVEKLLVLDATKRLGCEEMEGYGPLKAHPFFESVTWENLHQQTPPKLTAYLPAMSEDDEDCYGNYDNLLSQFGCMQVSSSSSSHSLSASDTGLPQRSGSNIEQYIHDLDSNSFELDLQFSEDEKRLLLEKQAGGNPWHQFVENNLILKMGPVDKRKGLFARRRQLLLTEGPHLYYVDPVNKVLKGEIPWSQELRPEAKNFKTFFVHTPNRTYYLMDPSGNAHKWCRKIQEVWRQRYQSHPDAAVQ
Conditions: at 0.1 µM.

For experiment [2], the target named is cAMP-dependent protein kinase catalytic subunit alpha (Homo sapiens) (UniProt P17612). The note with it: at 0.1 µM.
For experiment [3] the target is unchanged. The note with it: at 1 µM.
The target of experiment [4] is Protein kinase C alpha type (Homo sapiens) (UniProt P17252). Conditions: at 0.1 µM.
The target is the same in experiment [5]. Conditions: at 1 µM.
For experiment [6], the target named is Protein kinase C beta type (Homo sapiens) (UniProt P05771). Conditions: at 0.1 µM.
Experiment [7] has the same target. The note with it: at 1 µM.
In experiment [8] the target is Protein kinase C eta type (Homo sapiens) (UniProt P24723). Conditions: at 0.1 µM.
For experiment [9] the target is unchanged. The note with it: at 1 µM.
Experiment [10] has as its target Protein kinase C gamma type (Homo sapiens) (UniProt P05129). Conditions: at 0.1 µM.
The target is the same in experiment [11]. Conditions: at 1 µM.
Experiment [12] concerns the target T2, Protein kinase C iota type (Homo sapiens) (UniProt P41743).
T2 sequence (whole entry): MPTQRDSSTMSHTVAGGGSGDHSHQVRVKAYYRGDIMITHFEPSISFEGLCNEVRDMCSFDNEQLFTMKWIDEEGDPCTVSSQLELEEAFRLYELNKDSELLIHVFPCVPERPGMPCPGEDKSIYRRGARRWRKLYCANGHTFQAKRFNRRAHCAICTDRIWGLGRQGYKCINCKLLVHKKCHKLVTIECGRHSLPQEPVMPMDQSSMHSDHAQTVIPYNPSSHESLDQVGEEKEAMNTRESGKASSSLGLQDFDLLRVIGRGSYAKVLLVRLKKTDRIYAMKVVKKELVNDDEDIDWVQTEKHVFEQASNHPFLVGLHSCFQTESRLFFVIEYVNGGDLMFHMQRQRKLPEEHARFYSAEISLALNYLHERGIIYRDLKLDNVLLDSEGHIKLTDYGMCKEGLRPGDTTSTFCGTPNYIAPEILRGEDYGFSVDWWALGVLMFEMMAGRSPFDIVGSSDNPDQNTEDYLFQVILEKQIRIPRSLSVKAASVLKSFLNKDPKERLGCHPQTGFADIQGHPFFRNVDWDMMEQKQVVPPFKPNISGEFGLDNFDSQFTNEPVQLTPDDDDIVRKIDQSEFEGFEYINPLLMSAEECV
The note with it: at 0.1 µM.

Experiment [13] deals with T2, Protein kinase C iota type (Homo sapiens). The note with it: at 1 µM.
Experiment [14] deals with Protein kinase C theta type (Homo sapiens) (UniProt Q04759). Conditions: at 0.1 µM.
The target is the same in experiment [15]. The note with it: at 1 µM.
Experiment [16] deals with Protein kinase C beta type (Homo sapiens) (UniProt P05771). The note with it: at 0.1 µM. The source holds these as a separate data set.
The target is the same in experiment [17]. Conditions: at 1 µM. The source holds these as a separate data set.
Experiment [18] addresses T3, Serine/threonine-protein kinase D1 (Homo sapiens) (UniProt Q15139).
T3 sequence (whole entry): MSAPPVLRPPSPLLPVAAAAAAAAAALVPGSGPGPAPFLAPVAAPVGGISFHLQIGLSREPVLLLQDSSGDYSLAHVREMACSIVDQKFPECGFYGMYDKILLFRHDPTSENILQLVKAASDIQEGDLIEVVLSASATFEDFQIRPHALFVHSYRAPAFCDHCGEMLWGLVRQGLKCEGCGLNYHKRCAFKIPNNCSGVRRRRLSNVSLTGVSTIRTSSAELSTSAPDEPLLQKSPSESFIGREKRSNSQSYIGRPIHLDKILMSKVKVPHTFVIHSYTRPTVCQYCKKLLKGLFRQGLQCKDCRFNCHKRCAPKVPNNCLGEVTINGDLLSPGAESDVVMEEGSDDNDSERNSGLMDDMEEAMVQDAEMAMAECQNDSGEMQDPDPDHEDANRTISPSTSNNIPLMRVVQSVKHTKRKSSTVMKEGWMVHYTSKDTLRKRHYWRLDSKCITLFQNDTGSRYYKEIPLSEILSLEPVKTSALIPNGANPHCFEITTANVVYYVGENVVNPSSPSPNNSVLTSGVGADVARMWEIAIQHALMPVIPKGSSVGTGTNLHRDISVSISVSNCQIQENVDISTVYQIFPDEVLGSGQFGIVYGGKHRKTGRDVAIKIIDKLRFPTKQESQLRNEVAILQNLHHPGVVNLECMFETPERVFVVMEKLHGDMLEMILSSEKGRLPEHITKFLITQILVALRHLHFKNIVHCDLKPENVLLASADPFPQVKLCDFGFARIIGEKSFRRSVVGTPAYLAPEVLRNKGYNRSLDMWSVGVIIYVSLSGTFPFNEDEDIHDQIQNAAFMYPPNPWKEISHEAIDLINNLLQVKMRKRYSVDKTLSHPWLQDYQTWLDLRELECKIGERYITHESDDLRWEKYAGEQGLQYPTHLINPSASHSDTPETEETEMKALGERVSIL
Conditions: at 0.1 µM.

Experiment [19] concerns the target T3, Serine/threonine-protein kinase D1 (Homo sapiens). The note with it: at 1 µM.
The target of experiment [20] is T4, Serine/threonine-protein kinase D2 (Homo sapiens) (UniProt Q9BZL6).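 Also: reported percent inhibition values are means, part of the GSK PKIS kinase panel screen.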
T4 sequence (whole entry): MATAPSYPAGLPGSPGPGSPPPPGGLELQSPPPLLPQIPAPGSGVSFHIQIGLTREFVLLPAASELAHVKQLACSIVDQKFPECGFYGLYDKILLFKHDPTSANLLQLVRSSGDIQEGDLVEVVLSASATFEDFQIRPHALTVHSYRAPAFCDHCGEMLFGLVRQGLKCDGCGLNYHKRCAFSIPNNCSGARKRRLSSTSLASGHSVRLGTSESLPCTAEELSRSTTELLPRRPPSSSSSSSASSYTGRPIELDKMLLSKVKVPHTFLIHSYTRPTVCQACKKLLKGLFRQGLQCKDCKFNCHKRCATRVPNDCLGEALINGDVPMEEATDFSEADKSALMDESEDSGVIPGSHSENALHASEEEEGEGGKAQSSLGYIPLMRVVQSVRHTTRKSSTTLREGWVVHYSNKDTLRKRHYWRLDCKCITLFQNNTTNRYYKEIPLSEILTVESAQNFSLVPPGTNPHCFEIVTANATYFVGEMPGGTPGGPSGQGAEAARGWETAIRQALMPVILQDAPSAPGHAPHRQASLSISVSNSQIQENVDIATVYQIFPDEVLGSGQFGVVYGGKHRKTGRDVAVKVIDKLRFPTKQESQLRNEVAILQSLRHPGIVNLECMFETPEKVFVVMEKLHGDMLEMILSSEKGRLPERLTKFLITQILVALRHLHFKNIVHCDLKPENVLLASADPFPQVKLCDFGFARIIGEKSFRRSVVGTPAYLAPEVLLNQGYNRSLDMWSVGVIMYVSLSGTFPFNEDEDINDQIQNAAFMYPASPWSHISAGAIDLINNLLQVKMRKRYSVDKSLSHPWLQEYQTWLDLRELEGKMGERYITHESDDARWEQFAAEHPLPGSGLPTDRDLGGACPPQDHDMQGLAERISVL
Conditions: at 0.1 µM.

Chain of Protein kinase C beta type (Homo sapiens) (P05771 2-671 limits assumed): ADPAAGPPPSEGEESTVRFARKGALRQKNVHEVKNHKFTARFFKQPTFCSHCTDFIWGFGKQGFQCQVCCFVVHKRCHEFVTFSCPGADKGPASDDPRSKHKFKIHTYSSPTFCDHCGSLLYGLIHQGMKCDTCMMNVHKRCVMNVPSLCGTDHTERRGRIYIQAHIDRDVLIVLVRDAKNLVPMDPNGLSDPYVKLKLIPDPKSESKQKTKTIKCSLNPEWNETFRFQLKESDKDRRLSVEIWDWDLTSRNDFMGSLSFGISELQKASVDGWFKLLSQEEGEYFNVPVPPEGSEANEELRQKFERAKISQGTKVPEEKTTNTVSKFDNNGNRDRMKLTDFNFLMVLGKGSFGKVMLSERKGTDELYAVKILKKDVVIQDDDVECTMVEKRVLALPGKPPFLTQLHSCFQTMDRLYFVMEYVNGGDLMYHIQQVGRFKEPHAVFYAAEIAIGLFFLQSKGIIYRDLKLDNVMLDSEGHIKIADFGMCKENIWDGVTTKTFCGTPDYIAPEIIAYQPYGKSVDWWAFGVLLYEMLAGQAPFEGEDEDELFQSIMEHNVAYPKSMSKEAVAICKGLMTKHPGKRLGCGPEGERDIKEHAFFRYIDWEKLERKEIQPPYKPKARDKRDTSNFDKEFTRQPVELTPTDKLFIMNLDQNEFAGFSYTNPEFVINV
Chain of Protein kinase C theta type (Homo sapiens) (Q04759 whole entry, looked up): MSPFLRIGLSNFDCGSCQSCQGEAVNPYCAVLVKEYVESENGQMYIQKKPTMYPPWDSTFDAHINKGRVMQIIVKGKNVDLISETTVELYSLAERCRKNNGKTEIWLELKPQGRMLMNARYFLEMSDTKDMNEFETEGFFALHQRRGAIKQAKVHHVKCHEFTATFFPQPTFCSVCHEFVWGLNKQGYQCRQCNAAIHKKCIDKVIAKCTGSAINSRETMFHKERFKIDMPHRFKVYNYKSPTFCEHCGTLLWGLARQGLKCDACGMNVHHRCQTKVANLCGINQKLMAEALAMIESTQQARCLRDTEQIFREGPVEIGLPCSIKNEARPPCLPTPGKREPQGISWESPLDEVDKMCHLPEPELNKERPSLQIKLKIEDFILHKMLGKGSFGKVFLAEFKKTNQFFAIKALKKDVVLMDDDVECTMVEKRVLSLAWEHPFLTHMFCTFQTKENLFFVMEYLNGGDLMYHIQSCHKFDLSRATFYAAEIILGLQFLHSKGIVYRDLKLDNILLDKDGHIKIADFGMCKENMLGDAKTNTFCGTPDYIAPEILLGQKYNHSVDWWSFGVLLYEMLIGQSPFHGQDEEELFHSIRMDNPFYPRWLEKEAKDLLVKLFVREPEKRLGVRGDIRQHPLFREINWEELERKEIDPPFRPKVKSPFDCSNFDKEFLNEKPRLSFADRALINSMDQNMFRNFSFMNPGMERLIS
Chain of Protein kinase C eta type (Homo sapiens) (P24723 whole entry): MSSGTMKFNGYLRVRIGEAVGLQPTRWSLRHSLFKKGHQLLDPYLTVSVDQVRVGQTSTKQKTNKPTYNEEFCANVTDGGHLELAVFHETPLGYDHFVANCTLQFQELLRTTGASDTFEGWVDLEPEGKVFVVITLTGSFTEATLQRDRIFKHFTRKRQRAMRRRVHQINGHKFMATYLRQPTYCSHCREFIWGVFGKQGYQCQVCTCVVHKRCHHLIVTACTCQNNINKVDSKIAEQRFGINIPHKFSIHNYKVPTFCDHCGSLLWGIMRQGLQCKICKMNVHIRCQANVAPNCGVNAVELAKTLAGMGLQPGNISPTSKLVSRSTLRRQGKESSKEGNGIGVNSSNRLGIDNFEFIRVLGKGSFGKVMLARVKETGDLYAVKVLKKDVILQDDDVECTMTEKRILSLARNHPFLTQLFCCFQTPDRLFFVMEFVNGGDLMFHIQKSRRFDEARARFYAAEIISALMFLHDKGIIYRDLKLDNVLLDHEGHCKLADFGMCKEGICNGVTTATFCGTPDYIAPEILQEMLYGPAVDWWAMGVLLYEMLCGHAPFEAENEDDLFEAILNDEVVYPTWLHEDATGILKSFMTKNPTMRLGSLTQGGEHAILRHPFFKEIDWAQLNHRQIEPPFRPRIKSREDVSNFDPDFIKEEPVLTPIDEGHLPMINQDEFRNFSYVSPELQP

One may read the inhibition as the relative decrease from the control value, in per cent. Take `NS(=O)(=O)c1ccc(N/N=C2\C(=O)Nc3ccc(C(=O)NCCc4c[nH]cn4)cc32)cc1`: the inhibition stood at 14.2% in [1]; 2.18% in experiment [2]; 7.07% in [3]; 1.52% in [4]; 5.32% in experiment [5]; 1.16% in [6]. Moreover, the inhibition is -0.4% in experiment [7]; 5.07% in [8]; 2.38% in experiment [9]; 0.92% in [10]; 5.55% in [11]; 2.26% in experiment [12]. In addition, the inhibition in experiment [13] was 2.34%; in [14], 2.03%; in experiment [15], 3.63%; in experiment [16] it was 1.05%; in experiment [17], 2.48%; in [18], 6.28%. Moreover, the results for the inhibition in [19] and in [20] were 34.4% and 5.45%, respectively.
With `[O-][S+]1CCN(Cc2ccc(-c3ccc4ncnc(Nc5ccc(OCc6ccccc6)c(F)c5)c4c3)o2)CC1`, the inhibition is 2.01% in [1]; 0.99% in experiment [2]; 0.53% in experiment [3]; 0.47% in experiment [4]; 1.52% in [5]; -0.89% in [6]. Moreover, the inhibition in experiment [7] is -0.42%; in experiment [8] it was 0.68%; in experiment [9], 0.14%; in experiment [10], -0.39%; in experiment [11], -0.2%; in experiment [12], 1.01%. Further, the inhibition in [13] was 1.01%; in experiment [14] it was 0.77%; in [15] it was -0.73%; in [16], 0.35%; in experiment [17], 0.5%; in [18], 2.32%. The inhibition in experiment [19] turned out to be 4.27%; in experiment [20], 3.5%.
Turning to `COc1cc2ncn(-c3cc(O[C@@H](C)c4ccccc4Cl)c(C(N)=O)s3)c2cc1OC`, the inhibition is 0.82% in experiment [1]; 4.37% in experiment [2]; 4.38% in [3]; 1.75% in experiment [4]; 3.87% in experiment [5]; 3.42% in experiment [6]. Also, the inhibition in experiment [7] is 4.55%; in experiment [8] it was 5.28%; in experiment [9] it was 3.1%; in [10], 3.01%; in experiment [11] it was 1.93%; in [12], 3.86%. Further, the inhibition in experiment [13] was 4.88%; in [14] it was 2.16%; in [15], 3.24%; in [16], 1.99%; in experiment [17], 5.36%; in experiment [18] it was 5.25%. For the same compound, the inhibition in experiment [19] came to 6.69%; in experiment [20] it was 4.18%.
`COc1ccc(-c2coc3ncnc(N)c23)cc1`: the inhibition in [1] is 0.68%; in [2], 1.5%; in [3], 1.74%; in experiment [4] it was 0.29%; in experiment [5], 1.92%; in experiment [6], -0.46%. The inhibition in experiment [7] was -0.25%; in experiment [8] it was 3.06%; in experiment [9], 2.62%; in [10] it was 0.83%; in [11] it was 3.98%; in experiment [12] it was 1.44%. In addition, the inhibition in experiment [13] is 3.36%; in experiment [14], 1.7%; in experiment [15] it was 1.28%; in [16], 1.62%; in experiment [17] it was 2.4%; in experiment [18], 4.27%. Further, the results for the inhibition in experiment [19] and in experiment [20] were 6.99% and 4.87%, respectively.
Consider `COc1ccc2cc(-c3c(-c4ccncc4)nc(-c4ccc([S+](C)[O-])cc4)n3C)ccc2c1` (stereo not given), for which the inhibition came out at 0.4% in [1]; 1.97% in experiment [2]; 9.5% in experiment [3]; 0.25% in experiment [4]; 0.94% in [5]; 0.88% in [6]. Moreover, the inhibition in experiment [7] is 7.1%; in experiment [8], 2.61%; in experiment [9], -1.46%; in experiment [10] it was 1.09%; in experiment [11], 0.94%; in experiment [12], 0.48%. Besides, the inhibition is 2.02% in [13]; 1.01% in experiment [14]; 0.27% in [15]; 0.67% in [16]; 3.79% in [17]; 2.99% in experiment [18]. Besides, the values for the inhibition in [19] and in [20] were 5.01% and 3.94%, respectively.
For `c1cnn2ncc(-c3ccnc(Nc4ccc5c(c4)OCCO5)n3)c2c1`, the inhibition in experiment [1] stood at 4.84%; in [2] it was 1.74%; in [3], 7.09%; in experiment [4] it was 2.47%; in experiment [5] it was 20.4%; in [6], 1.95%. In addition, the inhibition amounted to 4.36% in experiment [7]; 4.51% in experiment [8]; 8.26% in [9]; 1.93% in [10]; 9.81% in experiment [11]; 2.88% in experiment [12]. Moreover, the inhibition in experiment [13] was 1.82%; in experiment [14] it was 2.63%; in experiment [15] it was 5.92%; in experiment [16] it was 0.79%; in experiment [17], 5.22%; in experiment [18], 6.99%. The results for the inhibition in [19] and in experiment [20] were 45.1% and 5.55%, respectively.
`CS(=O)(=O)Nc1ccc(N/C=C2\C(=O)Nc3ccccc32)cc1`: the inhibition in experiment [1] was 2.23%; in [2], -2%; in [3] it was 0.29%; in [4], -0.53%; in experiment [5], 0.61%; in experiment [6] it was -0.94%. Besides, the inhibition in [7] was -1.13%; in [8], -0.7%; in experiment [9], -4.5%; in [10] it was -3.28%; in experiment [11], 0.03%; in experiment [12] it was -1.38%. The inhibition in experiment [13] is -0.98%; in experiment [14] it was -1.09%; in experiment [15] it was -0.74%; in experiment [16] it was -1.02%; in experiment [17], -0.85%; in experiment [18], -2.24%. Moreover, the inhibition is 3.18% in experiment [19] and -0.04% in experiment [20].
